Screens (PubChem BioAssay)
Hits are enriched below; roughly 3.6% of the tested compounds scored in any of these assays.
mHTT CaM bind – mHTT-calmodulin interaction abrogation; P42858; AlphaScreen His-mHTT/GST-CaM binding, luminescence; inhibition, % at 15 µM; 190,000 compounds, 3.6% hits; AID 1671202
Pf apPOL inh – Pf-apPOL DNA polymerase inhibition; 210,000 compounds, 0.25% hits; Recombinant Pf-apPOL, molecular beacon fluorescence, 1.5 h; AID 1794808; inhibition, % at 10 µM
Large screens that a line does not name were inactive. Rule as the data show it: active = inhibition above about 50%; inactive = the rest.

COc1cc(C(=O)Nc2cc3cccc([N+](=O)[O-])c3oc2=O)cc(OC)c1OC	none
Cc1cc2c(c(=O)o1)C(c1ccccc1Br)C(C#N)=C(N)O2 (stereo not drawn)	none
COC(=O)Oc1ccc2c(=O)c(-c3ccccc3OC)coc2c1	mHTT CaM bind 50
CCCC(=O)N1CCc2cn(CC(C)C)c3cccc(c23)C1	mHTT CaM bind 52.7
COc1cc(C(=O)Nc2c(C(C)C)cccc2C(C)C)c(Br)c(OC)c1OC	none
CCCCN(CCCNC(=O)C1CC(=O)N(CCc2ccccc2)C1)c1ccccc1 (stereo not drawn)	mHTT CaM bind 79.5
CC1CCN(c2ncc3c(n2)CCC(C(=O)Nc2ccc(N4CCOCC4)cc2)C3)CC1 (stereo not drawn)	none
CS(=O)(=O)N1CCN(c2ccc([N+](=O)[O-])c(NCCOc3ccc(Cl)cc3)c2)CC1	none
Cn1ccnc1SCC(=O)N1c2ccccc2Sc2ccc(C(F)(F)F)cc21	mHTT CaM bind 53.0
COC(=O)C1=C(N)Oc2c(oc(CO)cc2=O)C1c1ccc(Cl)cc1 (stereo not drawn)	none
N#CC1=C(N)Oc2n[nH]c(-c3ccccc3)c2C1c1ccccc1Cl (stereo not drawn)	none
COc1cc(C=Nc2ccc(Nc3ccccc3)cc2)c([N+](=O)[O-])cc1OC	mHTT CaM bind 96.0
CN(C)c1ccc(-c2c([C@H]3[C@@H]4C=CCC[C@@]4(C)C(=O)N3Cc3ccccc3)ccc3ccccc23)cc1	none
COc1ccccc1OCC(=O)Nc1ccc(Nc2ccccc2)cc1	mHTT CaM bind 61.1
C=CCc1cc(/C=C2\C(=O)NC(=O)N(c3ccc4c(c3)OCO4)C2=O)cc(OCC)c1O	none
O=C(Nc1cccc(F)c1)C1CC(=O)N(CCc2c[nH]c3ccc(Cl)cc23)C1 (stereo not drawn)	mHTT CaM bind 66.0
Cc1ccc(N2CC(C(=O)N(C)Cc3ccccc3)CC2=O)cc1Cl (stereo not drawn)	mHTT CaM bind 60.7
C=CCOC(=O)COc1ccc2c(=O)c(-c3ccccc3)c(C)oc2c1	none
CCOC(=O)N1CCN(C(=O)C2CC(c3ccc(OC)cc3)=NO2)CC1 (stereo not drawn)	none
CCc1c(C)nc2[nH]nc(-c3ccccc3)n2c1=O	none
C=CCNC(=O)c1nnc(N2CCCC2)c2ccccc12	none
Cc1ccc(-c2nnc(CCC(=O)N3CCC(C)CC3)c(=O)[nH]2)cc1	none
CC(=O)N1CCc2[nH]c3ccc(C(=O)NCc4ccc(N5CCN(C)CC5)cc4)cc3c2C1	none
Cc1ccc(-c2nnc(N3CCC(C(=O)NCc4ccccn4)CC3)o2)cc1	mHTT CaM bind 75.7
Brc1csc(CN2CCc3nc(Nc4ccccc4)ncc3C2)c1	none
NC(=O)c1nnn(-c2nonc2N)c1CN1CCOCC1	none
NC(Cc1c[nH]c2ccc(O)cc12)C(=O)O (stereo not drawn)	none (no result: mHTT CaM bind)
Cc1ccnc(N2CCC(C(=O)NCC3CCN(Cc4cccc(Cl)c4)CC3)CC2)n1	none
Cc1ccc(-c2cnc(SCC(=O)Nc3nnc(C)s3)n2Cc2ccco2)cc1	none
COCCCNC(=O)C1CCN(Cc2cc3ccccc3n2Cc2ccccc2)CC1	mHTT CaM bind 93
CC/C(=C/c1ccccc1)c1cccc2[nH]c3c(OC)cccc3c12	mHTT CaM bind 54
CCOc1ccc(-c2csc(Nc3ccccn3)n2)cc1	none
COc1cc(OC)c(OC)cc1CN1CCc2nc(Nc3ccc4c(c3)OCO4)ncc2C1	mHTT CaM bind 50
Cc1nn(-c2nc3ccccc3s2)c2c1C(=O)CC(C)(C)C2	none
Cc1c(Cl)cccc1NC(=O)CSc1nc(O)c(C)c(=O)n1-c1ccc(F)cc1	none
COc1ccc(S(=O)(=O)N=C2C=C(Nc3ccccc3)C(=O)c3ccccc32)cc1	mHTT CaM bind 88.0
COc1cccc(CNc2ncccn2)c1OC	none
CN(C)/C(=C1/c2cc([N+](=O)[O-])ccc2-c2c1cc([N+](=O)[O-])cc2[N+](=O)[O-])N1CCOCC1	mHTT CaM bind 57
Cc1cc(OC(=O)CC(C)(C)C)c([N+](=O)[O-])c(=O)[nH]1	none
CC=CC(=O)Oc1cc(C)[nH]c(=O)c1[N+](=O)[O-]	none
CC(=O)N1CCN(c2nc3c(s2)CC(C(=O)NCc2ccco2)CC3)CC1 (stereo not drawn)	none
COc1ccc(C(NC(=O)c2ccccc2)NC(=O)c2ccccc2)c(OC)c1	none
COCC(=O)N1CCN(c2ccccc2F)C(=O)C1C (stereo not drawn)	none
COc1ccc(CCNS(=O)(=O)c2ccc(C)cc2)cc1OC	none
CC(=O)Nc1nc(C)c(-c2csc(Nc3ccccn3)n2)s1	mHTT CaM bind 54.0
C=CCNC(=O)c1nc(N2CCCCC2)c2c(C)c(C)n(-c3ccccc3)c2n1	mHTT CaM bind 89
Cc1ccc(-n2ncc3c(N4CCOCC4)ncnc32)c(C)c1	mHTT CaM bind 56.0
O=C1OC2CC1N(C(=O)c1cc(=O)c3ccccc3o1)C2 (stereo not drawn)	none
